# From the supplement of paper PMC4166925
# ± gives the standard deviation of the averaged measurements. Over roughly 33,000 sequences, “E-score (dimensionless, -0.5 to 0.5)” has its median near -0.049; the highest 2% begin near 0.37. The entries come from a sample that favours the highest values as a whole.
# System: T1, PmTbr T-box DNA-binding domain (GST fusion)
# T1 sequence: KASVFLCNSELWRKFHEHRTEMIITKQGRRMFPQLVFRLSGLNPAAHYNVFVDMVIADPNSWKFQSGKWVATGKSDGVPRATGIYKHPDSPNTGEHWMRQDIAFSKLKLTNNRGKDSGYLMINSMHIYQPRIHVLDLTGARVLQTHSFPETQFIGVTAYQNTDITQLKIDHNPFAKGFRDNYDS
# Assay: PBM E-score of 8-mer (E-score (dimensionless, -0.5 to 0.5)); Tbr is Tbrain of the sea star Patiria miniata (Pm) or the sea urchin Strongylocentrotus purpuratus (Sp); higher = stronger binding preference
# Conditions: the construct has about 5 more residues each side
# How it was run: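 Universal Agilent oligonucleotide arrays, made double-stranded by primer extension, were incubated with 200 nM GST-fused Tbr T-box DNA-binding domain in PBS (pH 7.5). The protein was expressed in BL21 E. coli at 20 °C and purified by glutathione affinity chromatography. After scanning and quantification, the Universal PBM Analysis Suite assigned an enrichment E-score to each ungapped 8-mer, averaged over duplicate arrays.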
row,Sequence,PBM E-score of 8-mer
1,ACGGAAAT,-0.189 ± 0.071
2,AAGACATT,-0.203 ± 0.097
3,AGGCGCTA,0.4421 ± 0.0025
4,ATCCACAG,-0.0977 ± 0.018
5,ACCGACCC,0.00535 ± 0.068
6,CTGTGCTA,0.0225 ± 0.0027
7,GCCTCTGA,0.0009 ± 0.067
8,CCGTCACC,0.356 ± 0.03
9,GGCTTCAA,-0.121 ± 0.014
10,CTGCTAAA,0.21 ± 0.071
11,TGCGAGAA,0.3906 ± 0.0012
12,AGGTGACC,0.172 ± 0.052
13,TGCAGGAA,-0.153 ± 0.036
14,CTAGCACC,0.449 ± 0.006
15,ACCTAGTG,0.223 ± 0.013
16,AGGTGGTC,-0.0579 ± 0.012
17,CAGTGTCA,0.31 ± 0.017
18,CTTGTCAC,0.405 ± 0.015
19,CGTGTCAC,0.3865 ± 0.0037
20,AAAGACTC,-0.156 ± 0.018
21,CCGCGAAA,0.305 ± 0.027
22,ACTGAAAC,-0.0158 ± 0.016
23,AGTGTGTC,0.248 ± 0.0093
24,GCCACACC,0.394 ± 0.024
25,AGGTGCCG,0.439 ± 0.0092

row,Sequence,PBM E-score of 8-mer
1,GTCCCCTA,-0.175 ± 0.076
2,GCACACAC,0.219 ± 0.039
3,CCTGAGAG,0.208 ± 0.03
4,ATGCTATA,-0.182 ± 0.01
5,ATGTAGAC,-0.237 ± 0.043
6,AGGCGAAA,-0.0128 ± 0.028
7,CGTGACAA,0.407 ± 0.025
8,AGTGACAA,0.4196 ± 0.0018
9,TATGTCAA,0.0912 ± 0.063
10,GAACTATC,-0.095 ± 0.022
11,AACACTAG,0.275 ± 0.056
12,GCTTGTAA,-0.0775 ± 0.029
13,AACCTTAC,-0.000525 ± 0.043
14,TCACACCA,0.48075 ± 0.00012
15,CACTGTGG,-0.16 ± 0.098
16,ATGTTAAC,0.161 ± 0.015
17,CACAACAC,0.387 ± 0.02
18,CAAGAGTG,0.154 ± 0.047
19,AACTTCCG,-0.141 ± 0.013
20,AGTGAGAG,0.312 ± 0.022
21,GCACAGCC,-0.192 ± 0.031
22,ATGAGAAA,-0.182 ± 0.17
23,CACAAGTG,0.367 ± 0.0037
24,ACCAAGTA,0.0125 ± 0.031
25,AGTGAGAC,0.251 ± 0.023

row,Sequence,PBM E-score of 8-mer
1,AATCGCAG,0.0445 ± 0.062
2,GGGTGGTA,0.121 ± 0.07
3,ACTAGACC,-0.3241 ± 0.0027
4,GTCGCACA,0.353 ± 0.025
5,ACACGTCA,0.361 ± 0.0048
6,CCACTTGC,0.158 ± 0.056
7,TACTTAAA,-0.246 ± 0.057
8,GGGTGAAA,0.0558 ± 0.043
9,ATGTGTGG,0.3184 ± 0.0012
10,TCTTGTCA,0.207 ± 0.023
11,CCCCTTAG,-0.195 ± 0.0038
12,CCAGGTGA,0.339 ± 0.023
13,AGGGCCTC,-0.399 ± 0.0047
14,CATCGCAA,0.0368 ± 0.039
15,TAGTTCGA,0.16 ± 0.056
16,CGTGTGCA,0.0443 ± 0.011
17,CGCCTGTC,0.303 ± 0.026
18,AGCTAACA,0.209 ± 0.033
19,GCTTCACC,0.0106 ± 0.012
20,GTCTTCAA,-0.0747 ± 0.03
21,CACCTAAC,0.408 ± 0.028
22,AAAAGGTC,-0.0764 ± 0.033
23,GACCTCTC,-0.109 ± 0.026
24,TTGAGCAA,-0.0163 ± 0.022
25,ACGGTGCA,0.0807 ± 0.013

row,Sequence,PBM E-score of 8-mer
1,AAGTTAGC,0.192 ± 0.011
2,GGTGAACA,0.00576 ± 0.0094
3,CTGGCTTA,-0.275 ± 0.025
4,CTGCTTGC,-0.132 ± 0.025
5,AATTCATC,-0.0277 ± 0.0079
6,CTAGCGTA,0.0249 ± 0.015
7,GGTCACAA,0.212 ± 0.048
8,AAGGGGCC,-0.0989 ± 0.015
9,CTTGACAA,0.328 ± 0.0034
10,AGTTACCC,-0.0906 ± 0.018
11,GGCGTGAC,0.386 ± 0.017
12,ATTCACGC,0.4258 ± 0.0014
13,GAGTGTAA,0.169 ± 0.061
14,ACTCTTAG,-0.0903 ± 0.065
15,AGTTGCGG,0.0771 ± 0.12
16,AGCCTAGC,-0.00521 ± 0.12
17,ATCAAGCC,-0.0171 ± 0.049
18,ACCATTAA,-0.0404 ± 0.015
19,CTCACCGC,0.055 ± 0.076
20,CGTAACAC,0.365 ± 0.011
21,CCCCTAGG,-0.0463 ± 0.05
22,GATGACAC,0.36 ± 0.02
23,ATATGTCG,0.134 ± 0.029
24,CGGCCCTA,-0.249 ± 0.019
25,ACATTTCA,0.125 ± 0.0075

row,Sequence,PBM E-score of 8-mer
1,ACTGCAGT,0.185 ± 0.034
2,ACCCAGTA,-0.234 ± 0.012
3,AAGATCGA,-0.152 ± 0.084
4,GTGTGTTA,0.274 ± 0.012
5,GCTATCTA,-0.0532 ± 0.092
6,AGAGTACC,-0.132 ± 0.064
7,CTCCCCAA,-0.12 ± 0.0034
8,ATGGCGGA,-0.225 ± 0.027
9,AATCACAG,0.0723 ± 0.038
10,ACACTTCG,0.427 ± 0.0093
11,AGTAACAC,0.393 ± 0.025
12,CTCCGTCC,-0.281 ± 0.02
13,CTGTCATA,0.151 ± 0.011
14,GATTGTCA,0.298 ± 0.0064
15,CGTGAGAA,0.349 ± 0.039
16,GAACTGGA,-0.175 ± 0.037
17,CAATGTCG,0.119 ± 0.014
18,ACACCACG,0.3698 ± 0.0022
19,GAGGTGAC,0.4496 ± 0.0027
20,CTCACACA,0.41 ± 0.0079
21,GGTGCGAA,0.48957 ± 0.00016
22,AGTCGCAC,0.395 ± 0.026
23,ATAGTGTC,0.335 ± 0.011
24,AGTGTCAT,0.387 ± 0.0042
25,CCTTCGCG,0.2566 ± 0.0012

row,Sequence,PBM E-score of 8-mer
1,ATCACTAG,0.0709 ± 0.015
2,AGGCTCTG,-0.0891 ± 0.012
3,ATCAGAAT,-0.106 ± 0.065
4,CGAATCAC,0.124 ± 0.029
5,CGCACTAG,0.167 ± 0.021
6,ACCTCACC,0.261 ± 0.028
7,GCGCAGGA,-0.0924 ± 0.067
8,AGGAAGGG,-0.28 ± 0.01
9,GGTGTTGA,0.4746 ± 0.0036
10,AAGAATGT,-0.0657 ± 0.011
11,GTAGGAAA,-0.0915 ± 0.041
12,AGTCGATA,0.147 ± 0.016
13,CTGTTCTC,0.0542 ± 0.017
14,AATGGCGA,0.163 ± 0.021
15,CCTTCACG,0.213 ± 0.0063
16,AGGTGACT,0.31 ± 0.015
17,GTGACAAC,0.4452 ± 0.0036
18,GTGTCGGA,0.394 ± 0.015
19,GGTAGAGA,-0.124 ± 0.0055
20,GGCTGGAA,-0.127 ± 0.064
21,ACGGTGCC,0.158 ± 0.032
22,CACCTACA,0.407 ± 0.013
23,AAAGACCG,-0.149 ± 0.032
24,TATAAGGA,-0.154 ± 0.073
25,AGGCGCGA,0.463 ± 0.0056

row,Sequence,PBM E-score of 8-mer
1,ACGTGTCA,0.4563 ± 0.0033
2,CAAGTGTG,0.433 ± 0.0066
3,CGTGTGGA,0.284 ± 0.0037
4,CGTGTTAC,0.349 ± 0.015
5,GAGTGTCA,0.436 ± 0.0041
6,GAAGTGTC,0.454 ± 0.0065
7,CACACCCC,0.416 ± 0.013
8,CGAAAGCC,-0.0801 ± 0.046
9,GCGCTAAA,0.394 ± 0.012
10,AGCAACAT,-0.000465 ± 0.079
11,GGTGTCCA,0.294 ± 0.021
12,ACTCCTTC,0.0419 ± 0.014
13,ACAGGTGG,0.331 ± 0.022
14,CATGACAC,0.389 ± 0.0048
15,AGTGTTGC,0.3558 ± 0.0028
16,AAGCGTGT,0.235 ± 0.017
17,AACCTGAC,0.111 ± 0.026
18,CGCTTGAA,-0.191 ± 0.056
19,AATTAAGG,-0.152 ± 0.064
20,GAAGGTCC,-0.1794 ± 0.0013
21,AAAGACGT,-0.108 ± 0.008
22,AAGTGTGA,0.48967 ± 0.00029
